Laboratory results published in PubChem BioAssay (NCI).
The panel holds about 79,000 compounds, 15% with a hit somewhere; the sample as a whole holds those more often. Rule as the data show it: active = growth inhibition above about 70%; inactive = the rest.

Columns and labels:
[1] = NCI Yeast Anticancer Drug Screen. Data for the rad50 strain (AID 155);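 also: 0% = growth of vehicle-only cultures of the same strain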; conditions: S. cerevisiae rad50 strain growth inhibition; at 50.0 µM; hits give high values
Procedure, shortened: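 Growth of the mutant yeast was measured after compound exposure and referenced to vehicle-treated cultures.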

[2] = NCI Yeast Anticancer Drug Screen. Data for the mec2-1 strain (AID 157); conditions: S. cerevisiae mec2-1 strain, at 50.0 µM, hits give high values
Procedure, shortened: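 Test agents were screened against the mec2-1 yeast strain, with defined DNA repair or cell cycle alteration. Growth was scored as inhibition against vehicle-only controls.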

[3] = NCI Yeast Anticancer Drug Screen. Data for the sgs1 mgt1 strain (AID 161);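 also: 0% = growth of cultures given vehicle only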; conditions: S. cerevisiae sgs1 mgt1 strain, at 50.0 µM, hits give high values
Procedure, shortened: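 Test agents were incubated with a DNA-repair-mutant yeast strain. Growth was then read and compared against vehicle-treated controls.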

[4] = NCI Yeast Anticancer Drug Screen. Data for the cln2 rad14 strain (AID 165);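 also: 0% = growth equal to vehicle treated cultures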; conditions: S. cerevisiae cln2 rad14 strain, at 50.0 µM, hits give high values
Procedure, shortened: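 Growth of compound-exposed yeast (cln2 rad14 genotype) measured and expressed as inhibition relative to vehicle.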

[5] = NCI Yeast Anticancer Drug Screen. Data for the bub3 strain (AID 167); conditions: S. cerevisiae bub3 mutant strain, at 50.0 µM, hits give high values
Procedure, shortened: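 Whole-cell yeast assay. The mutant strain was incubated with compounds, and growth inhibition was determined by comparison with vehicle-treated cells.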

[6] = NCI Yeast Anticancer Drug Screen. Data for the mlh1 rad18 strain (AID 175); conditions: S. cerevisiae mlh1 rad18 strain growth inhibition; at 50.0 µM; hits give high values
Procedure, shortened: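 In this whole-cell yeast screen, a strain with altered DNA damage repair is challenged with compound, and its growth is measured against matched vehicle-treated controls.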

Measured: growth inhibition

O=S(=O)(c1ccc(O)c(Cl)c1)c1ccc(O)c(Cl)c1
inactive: [1] 32.8% | [2] 37.5% | [3] 16.1% | [4] 36.7% | [5] 47.2% | [6] 31.1%

Cc1ccc(SCC(CF)OCn2cc(F)c(=O)[nH]c2=O)cc1 (configuration not stated)
inactive: [1] -7.85% | [2] -13% | [3] -12.2% | [4] -22.2% | [5] 1.95% | [6] -8.05%

C[n+]1cc(-c2ccccc2)cc2ccccc21
inactive: [1] -1.4% | [2] 17.9% | [3] -0.3% | [4] -17.6% | [5] 4.5% | [6] -14.5%

O=C(Oc1cccc2ccccc12)c1ccccc1
inactive: [1] -10.4% | [2] 15.6% | [3] -5.2% | [4] -76.2% | [5] 6.25% | [6] -9.45%

COc1cc(OC)c(C(C)=O)c(C(C)=O)c1
inactive: [1] -15.8% | [2] -13.6% | [3] -13.6% | [4] -5.3% | [5] -10.6% | [6] -2.55%

N#CC(NNC(=O)c1ccccc1O)c1ccccc1 (configuration not stated)
inactive: [1] 16.1% | [2] 0.5% | [3] 9.85% | [4] -8.7% | [5] 35.9% | [6] 3.75%

CCOC(=O)C(NC(C)=O)C(C)O (configuration not stated)
inactive: [1] 5.85% | [2] 3.95% | [3] 5.05% | [4] 3.85% | [5] 2.95% | [6] -0.75%

NS(=O)(=O)c1ccc(NC(=O)Nc2cccc(C(F)(F)F)c2)cc1
inactive: [1] 23.9% | [2] 2.55% | [3] 12.8% | [4] 12.3% | [5] 23.8% | [6] 9.85%

COC(=O)C(CS)NC(=O)CNC(=O)CNC(=O)C(CCCCNC(=O)OCc1ccccc1)NC(=O)CNC(=O)C(CSC(c1ccccc1)(c1ccccc1)c1ccccc1)NC(=O)OCc1ccccc1 (configuration not stated)
inactive: [1] -16.2% | [2] 2.75% | [3] -10.7% | [4] -17.2% | [5] -25.2% | [6] 0.2%

CC1S/C(=N\N=C\c2ccc(Cl)cc2)N=C1c1c(O)c2ccccc2oc1=O (configuration not stated)
inactive: [1] 13.2% | [2] 52% | [3] 57.4% | [4] -7.5% | [5] 7.65% | [6] 45.9%

COc1cc(C(=O)NC(=S)NC2CCCCCCCCCCC2)cc(OC)c1OC
inactive: [1] 8.1% | [2] -15.3% | [3] 7.25% | [4] 1.65% | [5] 6.05% | [6] 4.6%

O=C1NC(=O)C2(N1)c1ccccc1-c1ccc(Br)cc12 (configuration not stated)
inactive: [1] -2.85% | [2] -8.9% | [3] -0.2% | [4] -20.4% | [5] 0.15% | [6] -2.7%

Cc1ccc(N2C3=C(CC4=C2CC(C)(C)CC4=O)C(=O)CC(C)(C)C3)cc1
inactive: [1] -29.6% | [2] -25.1% | [3] -21.1% | [4] -15.9% | [5] -33.8% | [6] -24.9%

CC(C)(C)C(=CS(=O)/N=C/c1ccccc1)C(C)(C)C (configuration not stated)
inactive: [1] -27.4% | [2] -33% | [3] -28.6% | [4] -7% | [5] -37% | [6] -9.85%

Clc1ccc2cc3ccccc3cc2c1
inactive: [1] -16.7% | [2] 2.5% | [3] -3.95% | [4] -16.4% | [5] 5.8% | [6] -21%

O=C(CCCC(=O)Nc1ccc2[nH]c3ccccc3c(=O)c2c1)Nc1ccc2[nH]c3ccccc3c(=O)c2c1
inactive: [1] 12.7% | [2] -8.6% | [3] -0.3% | [4] 20.9% | [5] -3.55% | [6] 2.95%

CCCCCCCCCC(O)CO (configuration not stated)
inactive: [1] -20.6% | [2] -20.7% | [3] -23.8% | [4] 6.4% | [5] -10.6% | [6] -5.95%

C/C=C\C(=O)OCC(C)COC(=O)/C=C/C (configuration not stated)
inactive: [1] 21.7% | [2] 15.9% | [3] 4.9% | [4] 9.4% | [5] 2.65% | [6] 6.65%

CCCCOC(=O)COc1ccc2c(C)c(CCN(CC)CC)c(=O)oc2c1
inactive: [1] -13.1% | [2] -34.1% | [3] 1.25% | [4] -7.55% | [5] -21.8% | [6] -2.5%

S=C(N/N=C/c1ccc(Cl)cc1Cl)NC1CCc2ccccc21 (configuration not stated)
inactive: [1] -12.3% | [2] 20.5% | [3] -9.7% | [4] -33.8% | [5] -7.95% | [6] -9.25%

Cc1ccc(C(=O)C2=CN=C3C(=O)N(c4ccccc4)N(C)C3(C)C2=N)cc1 (configuration not stated)
inactive: [1] -4.65% | [2] 36.7% | [3] 11.2% | [4] 1.1% | [5] 4.9% | [6] 36.1%

Cc1nn(C(=O)c2ccc(Cl)cc2)c2c1C(c1ccco1)SC(N)=N2 (configuration not stated)
inactive: [1] -28.6% | [2] -17.5% | [3] -8.8% | [4] -17.9% | [5] -18.1% | [6] -14.8%

CC(CCC(=O)CS(C)=O)C1CCC2C3CCC4CCCCC4(C)C3CCC12C (configuration not stated)
inactive: [1] 34.1% | [2] -20.4% | [3] 25.8% | [4] 11.6% | [5] -4% | [6] 0.95%

CCOC(=O)/C=C(/C)c1ccccc1
inactive: [1] 12.2% | [2] 18.2% | [3] 6.9% | [4] 0.7% | [5] -2.7% | [6] 3.1%

O=C(O)Cc1ccc(I)cc1
inactive: [1] 58% | [2] -1.2% | [3] 26.9% | [4] -54% | [5] 34.2% | [6] 25.3%

CNC1(C(=O)O)CCCCC1
inactive: [1] -0.35% | [2] -4.65% | [3] -2% | [4] 4.6% | [5] 4.85% | [6] -2.2%

O=C(c1ccccc1)C1Nc2ccc(Cl)cc2C2C=CCC12 (configuration not stated)
inactive: [1] -1.2% | [2] -7.75% | [3] 6.4% | [4] -7.95% | [5] -0.35% | [6] 14.8%

CCCN(CCC)S(=O)(=O)c1ccc(NC(=O)OC(c2ccccc2)(c2ccccc2)c2ccccc2)cc1
inactive: [1] 24.1% | [2] -4.3% | [3] 5.4% | [4] 7.95% | [5] -3.7% | [6] 0.95%

CCCCCCCN1C=CCC(S(=O)(=O)N2CCOCC2)=C1
inactive: [1] -15.7% | [2] -7.75% | [3] -11.4% | [4] 3.85% | [5] -16.8% | [6] -2%

CC(=O)OCC1OC(n2cnc3c(N)ncnc32)C(Nc2ccc([N+](=O)[O-])cc2[N+](=O)[O-])C(OC(C)=O)C1OC(C)=O (configuration not stated)
inactive: [1] 23.2% | [2] 4.4% | [3] 5.8% | [4] 17.9% | [5] 3.45% | [6] 21.8%

COc1ccc(-n2c(N)c(C#N)c(C#N)c2-c2ccccc2)cc1
inactive: [1] 7.85% | [2] 8.6% | [3] -16.6% | [4] -4.95% | [5] -6.25% | [6] -49.1%

Oc1ccccc1C1N=NC2=C(CCCC2)N1O (configuration not stated)
inactive: [1] -12.9% | [2] -26.4% | [3] -2.5% | [4] -12.1% | [5] 21.9% | [6] -7.15%

CCCCOC(=O)/C(CC(=O)C=C(C)C)=N\NS(=O)(=O)c1ccc(C)cc1
inactive: [1] 1.75% | [2] -14.1% | [3] -10.5% | [4] 5.3% | [5] -8.5% | [6] -5.75%

COC(C)CC(=O)O (configuration not stated)
inactive: [1] -25.8% | [2] -28.2% | [3] -37.2% | [4] -24.5% | [5] -13.2% | [6] -4.9%

CCNC(=S)NCCc1c[nH]c2ccccc12
inactive: [1] -57% | [2] -3.55% | [3] -7.75% | [4] -0.4% | [5] 2.55% | [6] -36.6%

CCNc1ccc(S(=O)(=O)O)cc1C(=O)O
inactive: [1] 0.45% | [2] 4.05% | [3] 0% | [4] -11.8% | [5] 1.25% | [6] -4.6%

CN(C)c1ccc(/C=C/c2nc3ccc(Cl)cc3[nH]2)cc1
inactive: [1] -5.55% | [2] 0.1% | [3] -1.9% | [4] 5.75% | [5] -8.2% | [6] -14.1%
